PubChem BioAssay (Tox21)
Records with an inconclusive call do not appear. Calls of active or inactive are those of the source. Unless noted, calls follow the shape of the dose curve; as a rule, active = well fitted curve in the direction sought with a large enough effect in the repeat runs; inconclusive = weak or mixed curves; inactive = no such curve, though single readings can be large; an effect the other way counts as inactive or inconclusive.

Experiments:
[1] = biological target: Progesterone receptor (Homo sapiens) (UniProt P06401); test: qHTS assay to identify small molecule agonists of the progesterone receptor (PR) signaling pathway (AID 1346784; calls by dose curve; also: nearly all actives have a fitted effect of over 30% in size)
Chain of Progesterone receptor (Homo sapiens) (P06401 whole entry, looked up): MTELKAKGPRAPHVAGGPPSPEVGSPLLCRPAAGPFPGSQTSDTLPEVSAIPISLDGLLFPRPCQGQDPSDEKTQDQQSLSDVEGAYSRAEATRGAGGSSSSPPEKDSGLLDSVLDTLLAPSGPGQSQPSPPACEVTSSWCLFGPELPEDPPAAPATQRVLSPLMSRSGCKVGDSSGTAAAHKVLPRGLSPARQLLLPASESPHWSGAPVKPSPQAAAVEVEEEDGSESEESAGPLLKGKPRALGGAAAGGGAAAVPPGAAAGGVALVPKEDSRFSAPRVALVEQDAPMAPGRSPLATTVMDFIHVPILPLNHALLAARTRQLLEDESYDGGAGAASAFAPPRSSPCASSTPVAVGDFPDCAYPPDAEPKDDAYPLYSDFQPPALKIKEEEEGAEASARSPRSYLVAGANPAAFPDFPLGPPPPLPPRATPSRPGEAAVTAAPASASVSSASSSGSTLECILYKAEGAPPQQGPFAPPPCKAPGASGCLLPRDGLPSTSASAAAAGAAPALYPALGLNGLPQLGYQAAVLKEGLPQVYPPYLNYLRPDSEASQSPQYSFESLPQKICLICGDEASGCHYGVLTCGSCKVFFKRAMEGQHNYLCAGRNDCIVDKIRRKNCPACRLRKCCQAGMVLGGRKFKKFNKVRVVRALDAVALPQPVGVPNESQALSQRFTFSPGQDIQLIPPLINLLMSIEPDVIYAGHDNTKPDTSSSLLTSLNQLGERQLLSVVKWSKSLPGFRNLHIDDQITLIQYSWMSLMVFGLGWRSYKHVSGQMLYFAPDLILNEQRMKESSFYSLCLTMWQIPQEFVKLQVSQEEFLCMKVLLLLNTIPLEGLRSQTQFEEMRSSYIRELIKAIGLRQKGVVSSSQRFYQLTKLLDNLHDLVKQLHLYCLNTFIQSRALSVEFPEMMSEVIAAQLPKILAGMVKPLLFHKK
Outline: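 Compounds were tested for PR agonism in HEK 293T cells bearing a beta-lactamase gene under UAS control. Treatment lasted 16 hr at 37C; signal came from fluorescence of a FRET substrate.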

[2] = biological target: Progesterone receptor (Homo sapiens) (UniProt P06401); test: qHTS assay to identify small molecule antagonists of the progesterone receptor (PR) signaling pathway (AID 1346795; active = well fitted inhibition curve with a large enough effect in the signal ratio in the repeat runs, not every such curve was filed as active; the % refers to the signal ratio)
Outline: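 In HEK293T cells bearing the PR-UAS-bla reporter, compound effects on promegestone-driven (1 nM) beta-lactamase expression are assessed after 16 hr using a fluorescent FRET substrate incubated 2 hr at room temperature.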

[3] = qHTS assay to identify small molecule antagonists of the progesterone receptor (PR) signaling pathway - cell viability counter screen (AID 1346798); also: series mostly up to about 92 µM; nearly all actives have a fitted effect of over 50% in size
Outline: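 Following a 4 hr attachment, PR-UAS-bla HEK293T cells in charcoal-stripped FBS medium were exposed to compounds with R5020 for 16 hr; CellTiter-Glo was added and luminescence read after 30 min at room temperature.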

[4] = qHTS assay to identify small molecule agonists of the progesterone receptor (PR) signaling pathway - cell viability counter screen (AID 1346799; calls by dose curve; also: nearly all actives have a fitted effect of over 45% in size)
Outline: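 Here, 3,000 PR-UAS-bla HEK293T cells per well were treated with compounds for 16 hr after a 6 hr preincubation at 37C and 5% CO2; cell viability is the CellTiter-Glo luminescence signal.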

[5] = qHTS assay to identify small molecule antagonists of the TGF-beta/Smad signaling pathway - cell viability counter screen (AID 1346824); also: nearly all actives have a fitted effect of over 50% in size
Outline: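 SBE-bla HEK 293T cells, incubated overnight, then compound plus 0.25 ng/mL TGF-beta1 (stock added) for 5 hr at 37 C. Viability was read in the same wells by CellTiter-Glo luminescence after 30 min at room temperature.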

[6] = qHTS assay to identify small molecule agonists of the TGF-beta/Smad signaling pathway - cell viability counter screen (AID 1346829); also: top concentration of the series differs between compounds; nearly all actives have a fitted effect of over 45% in size
Outline: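 Compound-treated SBE-bla HEK 293T cells (5 hr, 37 C) were assessed for viability with CellTiter-Glo in parallel with the reporter read.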

[7] = qHTS assay to identify small molecule agonists of the TGF-beta/Smad signaling pathway (AID 1346859; active = well fitted activation curve with a large enough effect in the signal ratio in the repeat runs, not every such curve was filed as active; the % refers to the signal ratio; also: series mostly up to about 77 µM)
Outline: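 Each well held 4,000 SBE-bla HEK 293T cells incubated overnight before compound addition; 5 hr later the cleavable FRET substrate went on for 2 hr at room temperature, and fluorescence was read at two emissions.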

[8] = biological target: Thyrotropin-releasing hormone receptor (Homo sapiens) (UniProt P34981); test: qHTS assay to identify small molecule antagonists of the thyrotropin-releasing hormone receptor (TRHR) signaling pathway (AID 1346877; active = well fitted inhibition curve with a large enough effect in the repeat runs, not every such curve was filed as active; also: series mostly up to about 51 µM)
Chain of Thyrotropin-releasing hormone receptor (Homo sapiens) (P34981 whole entry, looked up): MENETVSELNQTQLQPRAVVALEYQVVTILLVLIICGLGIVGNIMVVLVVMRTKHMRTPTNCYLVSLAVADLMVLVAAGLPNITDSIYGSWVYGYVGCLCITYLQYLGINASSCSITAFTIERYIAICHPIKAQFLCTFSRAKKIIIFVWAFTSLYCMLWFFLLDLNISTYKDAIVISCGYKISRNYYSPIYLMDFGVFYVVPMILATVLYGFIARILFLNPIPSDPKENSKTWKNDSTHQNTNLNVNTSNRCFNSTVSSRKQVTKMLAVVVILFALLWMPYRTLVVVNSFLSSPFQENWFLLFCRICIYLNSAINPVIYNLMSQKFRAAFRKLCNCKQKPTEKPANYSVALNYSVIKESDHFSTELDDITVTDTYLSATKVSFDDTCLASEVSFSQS
Outline: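 Screening used HEK293 cells engineered with TRHR, with a brief 5 min room-temperature compound exposure preceding addition of TRH to 1 nM. The read-out was kinetic calcium-dye fluorescence, concentration-response from 15 doses in triplicate.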

[9] = biological target: Thyrotropin-releasing hormone receptor (Homo sapiens) (UniProt P34981); test: qHTS assay to identify small molecule agonists of the thyrotropin-releasing hormone receptor (TRHR) signaling pathway (AID 1346891; calls by dose curve; also: series mostly up to about 58 µM)
Outline: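 Screening of agonists relied on calcium signalling in HEK293 cells expressing human TRHR: dye loading 2 h at 37 °C preceded compound addition and a 3-min fluorescence time course.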

[10] = Human pregnane X receptor (PXR) small molecule agonists, qHTS cell viability counter screen (AID 1346977); also: nearly all actives have a fitted effect of over 50% in size
Outline: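 Tox21 qHTS format; PXR-Luc HepG2, 2,000/well, charcoal-stripped FBS 5%. Cpd exposure 24hr. Read: CellTiter-Fluor fluorescence, multiplexed with luciferase.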

Measured: Potency

c1ccc(Oc2ccccc2)cc1
inactive: [1] | [2] | [3] | [4] | [5] | [6] | [7] | [8] | [9] | [10]

CC(C)CC(=O)CC(C)CC(C)C (centres undefined)
inactive: [1] | [2] | [3] | [4] | [5] | [6] | [7] | [8] | [9] | [10]

CNC(=O)Oc1ccc2c(c1)[C@]1(C)CCN(C)[C@@H]1N2C
inactive: [1] | [2] | [3] | [4] | [5] | [6] | [7] | [8] | [9] | [10]

CC(C)(C)c1cc(Cc2cc(C(C)(C)C)c(O)c(C(C)(C)C)c2)cc(C(C)(C)C)c1O
inactive: [1] | [2] | [3] | [4] | [5] | [6] | [7] | [8] | [9] | [10]

CCO[Si](CCCN)(OCC)OCC
inactive: [1] | [2] | [3] | [4] | [5] | [6] | [7] | [8] | [9] | [10]

CN/C(=C\[N+](=O)[O-])NCCSCc1csc(CN(C)C)n1
inactive: [1] | [2] | [3] | [4] | [5] | [6] | [7] | [8] | [9] | [10]

COC(=O)CCCC(=O)OC
inactive: [1] | [2] | [3] | [4] | [5] | [6] | [7] | [8] | [9] | [10]

CCCCCCCCCCCC(=O)OC
inactive: [1] | [2] | [3] | [4] | [5] | [6] | [7] | [8] | [9] | [10]

CCOCCOCCOCCO
inactive: [1] | [2] | [3] | [4] | [5] | [6] | [7] | [8] | [9] | [10]

C[Si]1(C)O[Si](C)(C)O[Si](C)(C)O[Si](C)(C)O1
inactive: [1] | [2] | [3] | [4] | [5] | [6] | [7] | [8] | [9] | [10]

CCCCCCCCCCCCCCCC(=O)OC(C)C
inactive: [1] | [2] | [3] | [4] | [5] | [6] | [7] | [8] | [9] | [10]

Cc1ccc(C(C)C)c(O)c1
inactive: [1] | [2] | [3] | [4] | [5] | [6] | [7] | [8] | [9] | [10]

NCCCCCCN
inactive: [1] | [2] | [3] | [4] | [5] | [6] | [7] | [8] | [10]

Cc1ccc2ncccc2c1
inactive: [1] | [2] | [3] | [4] | [5] | [6] | [7] | [8] | [9] | [10]

Cc1ccc([N+](=O)[O-])cc1S(=O)(=O)O
inactive: [1] | [2] | [3] | [4] | [5] | [6] | [7] | [8] | [10]

COc1ccccc1OCC(O)CO (centres undefined)
inactive: [1] | [2] | [3] | [4] | [5] | [6] | [7] | [8] | [9] | [10]

C=Cc1ccc(C)cc1
inactive: [1] | [2] | [3] | [4] | [5] | [6] | [7] | [8] | [10]

CC(=O)OCCOC(C)=O
inactive: [1] | [2] | [3] | [4] | [5] | [6] | [7] | [8] | [10]

CCCCCCCCCCN
inactive: [1] | [2] | [3] | [4] | [5] | [6] | [7] | [8] | [10]

CCCCCCCCCCCCCCCCO
inactive: [1] | [2] | [3] | [4] | [5] | [6] | [7] | [8] | [10]

CC(C)CCCCCCCOC(=O)CCCCC(=O)OCCCCCCCC(C)C
inactive: [1] | [2] | [3] | [4] | [5] | [6] | [7] | [8] | [10]

COCCCN
inactive: [1] | [2] | [3] | [4] | [5] | [6] | [7] | [8] | [9] | [10]

CC1(C)CC(N)CC(C)(CN)C1 (centres undefined)
inactive: [1] | [2] | [3] | [4] | [5] | [6] | [7] | [8] | [9] | [10]

CC(CCO)CC(C)(C)C (centres undefined)
inactive: [1] | [2] | [3] | [4] | [5] | [6] | [7] | [8] | [10]

CCc1ccccc1CC
inactive: [1] | [2] | [3] | [4] | [5] | [6] | [7] | [8] | [10]

C=CC[N+](C)(C)CC=C
inactive: [1] | [2] | [3] | [4] | [5] | [6] | [7] | [8] | [10]

C=C(C)CNCC
inactive: [1] | [2] | [3] | [4] | [5] | [6] | [7] | [8] | [10]
